# Test results as given in the supplement of paper PMC6555819.
# What was measured:
# Assay in all cases: PBM binding z-score (relative to random genomic background probes); higher = stronger binding; sequences stand for … in GC…GCGATTGACAGCGTAGAATGAAGG
# [1] = tested on: RARb homodimer (NR concentration 270 nM)
# Outline: (§1)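 Antibodies against each partner of ligand-free nuclear receptor dimers (one per run) detected binding on custom Agilent 4×180K protein-binding microarrays after 1 h incubation. The double-stranded probes had 34-nt variable regions carrying direct-repeat seeds, single-nucleotide variants, half-site ablations and random human genomic background sequences. Binding z-scores, from regression-normalized fluorescence, use the random background probes as reference.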
# [2] = tested on: RARg:RXRa (NR concentration 270 nM, RXRa partner concentration 90 nM)
# Outline: as §1
# [3] = tested on: RARg homodimer (NR concentration 270 nM)
# Outline: as §1
# [4] = tested on: RXRa DBDmut IVT, anti-RXR (DBD mutation: RXRa K156A/R161A, NR concentration 90 nM)
# Outline: as §1
# [5] = tested on: RXRa homodimer (NR concentration 180 nM)
# Outline: as §1
# [6] = tested on: THRa:RXRa (NR concentration 90 nM, RXRa partner concentration 90 nM)
# Outline: as §1
# [7] = tested on: THRa homodimer (NR concentration 90 nM)
# Outline: as §1
# [8] = tested on: VDR homodimer (NR concentration 270 nM)
# Outline: as §1
Sequence,PBM binding z-score [1],PBM binding z-score [2],PBM binding z-score [3],PBM binding z-score [4],PBM binding z-score [5],PBM binding z-score [6],PBM binding z-score [7],PBM binding z-score [8]
TCAGACAGGTGAAGTTAACTCAGGTACGCAGTCG,0.596,0.588,0.629,1.33,0.838,1.55,0.285,0.404
TCTAGTTGGTCAAAGATCACACACTCGAAATGCG,0.919,1.57,0.992,1.48,1.61,0.536,0.263,0.452
GCTATTAGTTGAATGGGCAACCGAATGATTCTCG,-0.506,-0.114,0.0984,0.405,-0.209,-0.559,-0.678,-0.095
ACTCGGAGGACAAAGGTCGGAGCTACGCCAGTGA,2.12,3.28,1.75,0.784,2.2,1.98,0.0146,0.22
TCTGCTAGGTCAACGATGGTCAGCTGATCTGCTA,3.36,4,4.88,0.835,2.52,2.99,0.473,-0.511
ACTATTAGTTGTCTTAGGGCAACCGATACGACGC,0.406,0.149,0.589,0.518,0.061,1.03,0.603,0.0368
TAGCCTAGATCATGGGCCAGTATACCACGCGAAC,-0.389,-0.301,-0.388,-0.748,-0.39,-0.674,-0.848,-0.532
